Source: PubChem (National Center for Advancing Translational Sciences (NCATS))
PLK1 PBD inh = blocks phosphopeptide binding to human PLK1 polo-box domain | Potency, µM, without a hit: max response, negative = inhibition, usual class: inhibitors | 360,000 compounds, 2.8% hits | P53350 | Plk1 PBD binding of FITC phosphopeptide, fluorescence polarization | AID 720504; further: series mostly up to about 57 µM; on the % scale 0 is the no-effect control and ±100 the full control effect; nearly all actives have a fitted effect of over 65% in size
Target sequence (P53350 whole entry, looked up, the tested form may be a part): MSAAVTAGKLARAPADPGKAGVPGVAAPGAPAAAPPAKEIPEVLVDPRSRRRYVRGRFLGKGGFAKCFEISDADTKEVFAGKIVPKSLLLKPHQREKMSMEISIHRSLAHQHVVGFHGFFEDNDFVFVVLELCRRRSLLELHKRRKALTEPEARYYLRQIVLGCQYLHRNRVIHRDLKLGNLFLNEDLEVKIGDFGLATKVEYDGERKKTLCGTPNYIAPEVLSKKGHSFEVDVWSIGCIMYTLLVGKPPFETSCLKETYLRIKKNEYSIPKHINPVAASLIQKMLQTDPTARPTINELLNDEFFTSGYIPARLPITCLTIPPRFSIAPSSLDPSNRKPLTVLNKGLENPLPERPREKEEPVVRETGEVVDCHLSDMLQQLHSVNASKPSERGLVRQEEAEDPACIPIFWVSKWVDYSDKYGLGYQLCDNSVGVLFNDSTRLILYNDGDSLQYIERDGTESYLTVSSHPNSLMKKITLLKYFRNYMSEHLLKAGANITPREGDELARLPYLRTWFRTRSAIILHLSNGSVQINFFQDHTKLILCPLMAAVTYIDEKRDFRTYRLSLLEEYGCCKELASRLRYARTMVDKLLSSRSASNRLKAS
G9a inh = G9a (human) methyltransferase inhibition. G9a H3K9 monomethylation, AlphaScreen, 2 h. Potency, µM (doses to about 102 µM), inactives show top-dose activity, negative = inhibition, most hits filed as inhibitors. 350,000 compounds, 8.8% hits. AID 504332; further: on the % scale 0 is the no-effect control and ±100 the full control effect; nearly all actives have a fitted effect of over 75% in size
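Using a bead-based AlphaScreen, monomethylated H3K9 product from 2 h room-temperature reactions (G9a 20 nM, peptide 500 nM, SAM 20 uM) was detected with 0.5 ug/mL rabbit anti-H3K9me1 antibody.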
HP1b binding inh = inhibitors of HP1-beta chromodomain binding to methylated histone tails. P83916. AlphaScreen HP1-beta / biotin-H3K9me3 peptide binding. Potency, µM (series often up to 114 µM), without a hit: at the highest dose activity change, negative = inhibition, most hits filed as inhibitors. 390,000 compounds, 0.56% hits. AID 540317; further: nearly all actives have a fitted effect of over 70% in size
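HP1-beta protein (50 nM final) preincubated 30 min at room temperature with biotinylated H3(1-18)K9me3 peptide (50 nM) in PBS pH 7.4, 0.01% Tween-20, then compound added for 30 min. AlphaScreen streptavidin donor/nickel chelate acceptor beads (10 ug/mL final), 30 min dark, luminescence read.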
BAZ2B block = BAZ2B (human) inhibition; Q9UIF8; AlphaScreen BAZ2B-H3K14Ac peptide displacement; Potency, µM (top dose mostly 114 µM), for inactives: top-dose activity change, negative = inhibition, most hits filed as inhibitors; 360,000 compounds, 4.4% hits; AID 504333; further: on the % scale 0 is the no-effect control and ±100 the full control effect; nearly all actives have a fitted effect of over 60% in size
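AlphaScreen displacement of biotin-H3(5-23)K14Ac peptide (50 nM final) from BAZ2B (50 nM final) in PBS pH 7.4, 0.01% Tween-20; complex preformed 30 min RT, then compounds (top 110 uM) 30 min RT, beads 20 min dark.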
VDR inhibitor = blocks the human vitamin D receptor; P11473; VDR-SRC2-3 peptide fluorescence polarization, 2 h; Potency, µM, without a hit: max response, negative = inhibition, hits mostly inhibitors; 400,000 compounds, 0.93% hits; further: on the % scale 0 is the no-effect control and ±100 the full control effect
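Inhibition of the VDR/SRC2-3 peptide interaction is quantified by fluorescence polarization. Compounds (23 nl, pintool) incubate with the reagents for 2 hours at ambient room temperature.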
JMJD2A Tudor inh = blocks the human JMJD2A Tudor domain. O75164. AlphaScreen JMJD2A-Tudor / H3K4me3 peptide binding. Potency, µM (titrated, usually from 114 µM), inactives show at the highest dose activity change, negative = inhibition, actives largely listed as inhibitors. 390,000 compounds, 4.4% hits; further: on the % scale 0 is the no-effect control and ±100 the full control effect; nearly all actives have a fitted effect of over 50% in size
The depositor's hits bear a star; ? = inconclusive; . = not tested or not shown; [ ] = remark or other dose. In the library only some 11% were active in any assay of this set; here they are far more common. The call rests on the fitted dose curve; in most records, active means well fitted curve in the direction sought with a large enough effect; inconclusive means small, poorly fitted or top-dose-only effect, or another doubt; inactive means no such curve, though single readings can be large; an effect the other way counts as inactive or inconclusive. Potency means the concentration at half of the fitted maximal effect.

SMILES	PLK1 PBD inh	G9a inh	HP1b binding inh	BAZ2B block	VDR inhibitor	JMJD2A Tudor inh
CCn1c(C)cc(C)c(C#N)c1=O	-18.9%	23.4%	21.2%	-3.4%	7.7%	-0.7%
O=C(COc1ccccc1)Nc1sc2c(c1C(=O)Nc1ccccc1Cl)CCCCC2	.	?	11.5%	-14.3%	6.9%	-13.7%
CCN(C(=S)Nc1cccc2ccccc12)c1ccccc1	-22.4%	.	.	.	.	.
CNS(=O)(=O)c1ccc(NC(=O)c2ccoc2C)cc1	-2.0%	-33.5%	28.6%	-21.5%	2.9%	3.0%[11.4 µM]
CCOc1ccc(C(c2c(O)nc(SC)n(C)c2=O)c2c(O)nc(SC)n(C)c2=O)cc1	11.9µM*	11.2µM*	45.4%	-5.5%	39.8µM*	-16.2%
Cc1ccc(OCC(=O)Nc2nnc(S(=O)(=O)N3CCc4ccccc43)s2)cc1	.	-3.5%[59 µM]	26.0%	-23.9%	5.1%	-8.2%
Cc1cccc(N(Cc2cc(=O)[nH]c3ccccc23)C(=O)CCl)c1	-9.9%	5.62µM*	-2.5%	-16.9%	-7.8%	56.2µM*
COC(=O)c1c(-c2ccc(C)cc2)csc1NC(=S)NC(=O)c1ccc(F)cc1	-8.7%	79.4µM*	13.5%	-14.4%	-11.4%	-29.1%
O=C(C[C@@H]1C/C=C\C[C@H](NC(=O)OCC2c3ccccc3-c3ccccc32)C(=O)O[C@H](c2ccccc2)CNC1=O)NCCO	-27.2%	.	-0.5%	.	-20.7%	?
CCOC(=O)NCCOC(=O)Nc1ccc(Cl)cc1	?	11.4%	66.0%	-4.1%	5.6%	-5.2%
Nc1nnc(CC(=O)N/N=C/c2cc([N+](=O)[O-])cc(Br)c2O)s1	?	22.4µM*	-14.3%	50.1µM*	?	79.4µM*
COc1ccc(-c2cc(C(F)(F)F)n3nc(C(=O)Nc4sc5c(c4C(=O)OC(C)C)CCCC5)cc3n2)cc1OC	.	?	19.2%	8.8%	11.8%	-11.6%
CCOc1ccc(Cl)cc1C(c1c(C)[nH][nH]c1=O)c1c(C)[nH][nH]c1=O	?	-12.8%	24.4%	-12.2%	-0.6%	-22.6%
CCOc1ccc(CN(C)CC(=O)Nc2cccc3ccccc23)cc1OC	2.5%	7.08µM*	?	.	-8.9%	0.794µM*
COc1ccc2c(c1)c1c(c(=O)n(-c3ccc(C)cc3)c(=O)n1CC(=O)NCc1ccc(C)cc1)n2C	.	4.9%[59 µM]	38.5%	-5.6%	13.6%	6.2%
CC(=O)N1CCC2(CC1)CN(Cc1ccccc1)C2	.	7.9%[12.7 µM]	.	.	-9.7%	.
COc1ccc(Sc2nc(-c3ccccc3)ncc2C(=O)O)cc1	?	?	7.0%	-15.3%	-3.8%	-5.3%[11.4 µM]
O=[N+]([O-])c1ccc2nc(-c3ccccc3[N+](=O)[O-])[nH]c2c1	-17.7%	-33.3%	2.3%	-19.6%	7.1%	-14.5%
CC(=O)Nc1ccc(S(=O)(=O)NC(C)C(=O)NC(C)c2ccccc2)cc1 (stereo not given)	11.9µM*	?	38.6%	-1.8%	-28.7%	-11.0%
Cc1ccc(C(=O)O)cc1-c1ccc(C=C2C(=O)c3ccccc3C2=O)o1	?	17.8µM*	39.8µM*	50.1µM*	-11.0%	?
c1ccc(-n2cccc2CNC2CCCCC2)cc1	-15.2%	?	?	?	5.7%	3.55µM*
O=C(CCN1C(=O)/C(=C/c2ccccc2F)SC1=S)Nc1cccnc1	-15.3%	.	-5.9%	1.12µM*	-2.0%	?
COc1cccc(NC(=O)CN(C)C(=O)Cc2ccc3c(c2)CCC3)c1	-26.1%	?	14.4%	7.9%	-6.9%	-8.3%
COC(=O)C1=C[C@@H](C(=O)OC)C2C3=C(C(=O)[C@@]2(CC(C)C)NC(=O)c2ccccc2)[C@H](C)n2c(=O)n(C)c(=O)n2[C@@H]3C1 (stereo not given in full)	.	.	27.8%	.	10.3%	-23.4%
CN(C)CCCNc1oc(/C=C/c2cccs2)nc1S(=O)(=O)c1ccccc1	-18.0%	.	12.7%	?	-6.4%	-21.6%
